Measurements: PubChem BioAssay AID1159580 (chemical genetic matrix, 2015)
Out of some 5,500 compounds screened, about 2,000 (36%) were called active. Another 18% or so got no clear call; they are omitted. No stated cut-off is given here; in the data, active means normalized growth mostly below about 0.91 (no sharp cut-off); inconclusive means no clear call, values can overlap the other calls; inactive means mostly above about 0.92. This is one part of the list.

Assay: chemical genetic growth profiling, strain panel (AID 1159580);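 further: tested at 20 µM; growth read once vehicle control cultures reached saturation at 30 °C; 1 = growth at the plate median or of vehicle wells; lower values mean less growth of the strain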
Settings: S. cerevisiae deletion strains, growth OD

Measured: normalized growth

CSc1nc(N)c2ncn([C@@H]3O[C@H](COP(=O)(O)OP(=O)(O)O)[C@H](O)C3O)c2n1 (stereo partly drawn)
inactive: locus YAL013W, strain DEP1, hits give low values 1.01 | locus YAL040C, strain CLN3, hits give low values 1.01 | locus YCL061C, strain MRC1 (second series), hits give low values 1.01 | locus YDR363W, strain ESC2, hits give low values 1.04 | locus YER002W, strain NOP16, hits give low values 1 | locus YJR075W, strain HOC1, hits give low values 1.03 | locus YNL153C, strain GIM3, hits give low values 1.03 | locus YNL175C, strain NOP13, hits give low values 1.02 | locus YNL197C, strain WHI3, hits give low values 0.99 | locus YNL224C, strain SQS1, hits give low values 0.998 | locus YOR083W, strain WHI5 (second series), hits give low values 1.02 | locus YPL055C, strain LGE1, hits give low values 1.02 | locus YPL241C, strain CIN2, hits give low values 1
